Assay results taken from PMC6212790, “How bacterial xenogeneic silencer rok distinguishes foreign from self DNA in its resident genome”.
Over roughly 33,000 sequences, “e-score” has its median near -0.037; the highest 2% begin near 0.34. Only a selection was taken, and the highest values are over-represented in it overall.

molecular target: T1, GST-Rok (full length) (Bacillus subtilis subsp. subtilis str. …, UniProt O34857 1-191); assay: protein binding microarray; Rok is a gene silencer of Bacillus subtilis; high values mean tight binding; details: protein: recombinant; tags: GST (pTH5325, pDEST15-Magic modified); dsDNA, one strand shown
T1 sequence: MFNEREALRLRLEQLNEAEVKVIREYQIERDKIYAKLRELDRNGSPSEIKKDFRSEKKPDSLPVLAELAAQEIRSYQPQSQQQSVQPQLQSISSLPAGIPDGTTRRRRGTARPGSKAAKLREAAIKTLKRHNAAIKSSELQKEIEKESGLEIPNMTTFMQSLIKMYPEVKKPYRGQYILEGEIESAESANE
How it was run: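 Each has a 25-mer constant primer and a 35-mer variable part from a de Bruijn sequence of order 10, covering every non-palindromic 8-mer at least 32 times (palindromic 16). Preference for each 8-mer is given as a rank-based, unitless enrichment score (E-score). Its range runs from 0.5 (most favored) to −0.5 (most disfavored).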

Sequence	binding signal
GGTAGAGA	0.0752 E-score
GTTATGAA	0.155 E-score
CTATATCA	0.231 E-score
ATTCACGA	-0.0154 E-score
ATGATTGA	0.0352 E-score
AGTGGGCA	-0.0765 E-score
CGTCGCAA	-0.166 E-score
GAGACTGA	0.0243 E-score
CTACTACA	0.339 E-score
GATAGTAA	0.406 E-score
AAGCTAGC	0.137 E-score
CTATCCTA	0.0781 E-score
ATTCGCAC	-0.0552 E-score
AGAGCTTA	-0.044 E-score
AAAGGTTG	-0.0391 E-score
GCCTGTAC	-0.0711 E-score
CCCTACTA	-0.0153 E-score
AGAAGCTA	0.0762 E-score
CAATAGTG	0.287 E-score
ACTAGTAG	0.426 E-score
CTCTACAA	0.0924 E-score
AGTACTCA	0.0122 E-score
AACAAACA	0.0686 E-score
CTAAAATA	0.262 E-score
GGACTATA	0.0812 E-score

Sequence	binding signal
AACGGCGC	-0.0478 E-score
AACTAGAT	0.369 E-score
CCGACCAA	-0.12 E-score
GCAATTTA	0.279 E-score
CAACTATA	0.307 E-score
ATCTATTG	0.282 E-score
ATTTAGGC	-0.0308 E-score
CCATATAC	0.251 E-score
CATAAAGA	0.0223 E-score
ACTTTTAA	0.158 E-score
CCAGTAGA	0.166 E-score
ATATATGG	0.299 E-score
CCAAGTGG	-0.0692 E-score
GTATATTA	0.391 E-score
ATAGTTTA	0.346 E-score
CGAAAGGC	-0.183 E-score
ATATTGTG	0.172 E-score
CATTTTAA	0.0564 E-score
GGTAAATA	0.299 E-score
AGGTAGGC	-0.115 E-score
AAGAATAA	0.183 E-score
CACTAAAA	0.293 E-score
ACTGGACG	0.057 E-score
ATAATTAA	0.29 E-score
CTTACTCA	-0.0171 E-score

Sequence	binding signal
GCAGTTTA	0.0849 E-score
ACTATCAC	0.34 E-score
CAAATCTC	0.0513 E-score
CCAGATAG	0.188 E-score
CGTATCGA	0.0045 E-score
ATTGTTTC	0.228 E-score
AGAAAACC	-0.176 E-score
ATTGGTAG	0.371 E-score
AACTTCAC	-0.0432 E-score
CTATTCTA	0.128 E-score
AAATACTG	0.327 E-score
ACATTAAA	0.108 E-score
CCTAGAAA	0.0461 E-score
ATCGTTTC	0.14 E-score
CTAGCTAC	0.198 E-score
ACTAATAG	0.227 E-score
ATAATACG	0.349 E-score
ATAATTTG	0.284 E-score
CGCAGACA	-0.162 E-score
ACTACCAT	0.352 E-score
ACTATATA	0.453 E-score
ATCTTTCG	0.109 E-score
AAGCAGAA	0.142 E-score
GATACATC	0.186 E-score
ACCTATGA	0.118 E-score

Sequence	binding signal
AATCTACC	0.437 E-score
ATAGCGAG	-0.0541 E-score
CGATATTC	0.194 E-score
GTACCATA	0.339 E-score
CGTGACCA	-0.0921 E-score
GGATCTTA	0.0165 E-score
AACTTTGA	-0.0517 E-score
AAATCTAG	0.35 E-score
ATAGTCTG	0.347 E-score
CATCGACA	0.0503 E-score
ATGGTAGG	0.243 E-score
ATATAGAC	0.0949 E-score
GGAATGTA	0.103 E-score
ATATCTAC	0.393 E-score
ATAGTAAT	0.392 E-score
GCTAGAAA	0.37 E-score
CGTAAGGC	-0.174 E-score
ATAACTAA	0.26 E-score
ACGAGAAA	-0.0804 E-score
AACGCCTA	-0.101 E-score
GCCGCATA	-0.186 E-score
AAACTAGG	0.252 E-score
AAAATATT	0.358 E-score
ATTATACG	0.381 E-score
GTCATATA	0.291 E-score

Sequence	binding signal
GATACTAC	0.278 E-score
AGGCCTCA	-0.155 E-score
GAACTACA	0.222 E-score
ACAGAGGC	-0.125 E-score
GCTACCAC	0.188 E-score
CTTCTATC	0.265 E-score
ATATAAAT	0.422 E-score
AGTACTAT	0.388 E-score
AATACTCT	0.11 E-score
ACACTAGA	0.197 E-score
ATTAATAC	0.353 E-score
ATACATGA	0.294 E-score
AAGGTAGC	0.133 E-score
TCAACGAA	0.0593 E-score
ACATTGTA	0.222 E-score
GGTCGCAA	0.0661 E-score
CACTTTTC	0.0315 E-score
CGACAGCG	-0.036 E-score
CAAAACTC	0.0709 E-score
AATAGCTA	0.358 E-score
GGTAGGTA	0.304 E-score
AGAAAAAG	0.0648 E-score
ATAGTTGA	0.228 E-score
CGAACTAC	0.358 E-score
GTTAACTA	0.359 E-score

Sequence	binding signal
GATACTAA	0.307 E-score
CCATAAAC	-0.00276 E-score
GGATATAC	0.317 E-score
AGAAACAA	0.253 E-score
GCATCGAC	0.0744 E-score
ACTATAAG	0.268 E-score
AGATTGGC	0.136 E-score
ATATTAAC	0.298 E-score
AAATAGGC	0.00361 E-score
CGTAGTCC	-0.0635 E-score
CACGGTAG	0.264 E-score
AGTACTAA	0.357 E-score
GCAATGTA	0.23 E-score
AACTTATC	0.134 E-score
AATTAAAC	0.0743 E-score
TAAAGCCA	-0.0305 E-score
ACCAAGGT	-0.0988 E-score
ACGAGTCC	-0.192 E-score
CAAACTAC	0.43 E-score
GCACTACC	-0.000872 E-score
CATGATCC	0.0194 E-score
AGGTAGAC	0.191 E-score
AATAACCT	0.0317 E-score
TAACTATA	0.341 E-score
TAAGCCTA	-0.0764 E-score

Sequence	binding signal
ATATATAG	0.416 E-score
CAGTGGAA	0.0127 E-score
AGCTGGGG	-0.188 E-score
TTATATAA	0.399 E-score
AAAAACCG	-0.0149 E-score
CATGGAGA	0.0828 E-score
ATGTATAA	0.385 E-score
ACCATGCT	-0.182 E-score
CAAAATAA	0.0897 E-score
AAAATAGA	0.325 E-score
GGTCGTAA	0.0357 E-score
ACGGGTTC	-0.114 E-score
AACAGGCG	-0.0571 E-score
ACTAAAAC	0.303 E-score
ATTAGATA	0.367 E-score
GATTCACA	0.0605 E-score
AGGTAATC	-0.0361 E-score
AGCAGCAG	-0.124 E-score
GAGTGAAA	-0.103 E-score
TAATAACA	0.238 E-score
AAATTCTC	0.0375 E-score
ATACTGTC	0.0898 E-score
CACATATA	0.261 E-score
AGTTTGAC	-0.0534 E-score
ATCTCTAA	0.0544 E-score

Sequence	binding signal
TAACTAAA	0.151 E-score
AGTAATAA	0.197 E-score
CATACATA	0.366 E-score
AACCACCT	-0.126 E-score
AACTATTG	0.378 E-score
CGGAGCCG	-0.191 E-score
CAGTATAA	0.312 E-score
CCGTAGAA	0.32 E-score
AGCATTAT	0.255 E-score
CGAGCCAC	-0.119 E-score
GGTATAAC	0.313 E-score
TCGGTGAA	-0.0505 E-score
AATATCTC	0.203 E-score
ATATCTAG	0.346 E-score
CACGTATA	0.243 E-score
GGTAGACA	0.0655 E-score
AGTAGGAA	0.231 E-score
GTACCAGA	-0.0447 E-score
AGTGAATG	0.0707 E-score
GATTTACA	0.345 E-score
ACATAACT	0.347 E-score
AGACTACG	-0.152 E-score
GTACTATA	0.444 E-score
CTATCTAA	0.264 E-score
TGCAGTAA	0.194 E-score

Sequence	binding signal
GCGAAGTA	0.155 E-score
AGGTAGTA	0.364 E-score
TGAACTAA	0.0469 E-score
ATAATTAC	0.385 E-score
GACGTAGC	0.0184 E-score
AGTATTTG	0.31 E-score
CCAATGGG	-0.118 E-score
CTACATAG	0.153 E-score
GTCCTGTA	-0.0798 E-score
GCTAGCTA	0.156 E-score
CGTAATAA	0.27 E-score
CTATATAA	0.345 E-score
CAAACTTA	0.162 E-score
AGCACTGC	-0.181 E-score
AGCGCTAT	-0.0624 E-score
ACTTGTCT	-0.00713 E-score
ATAGTTCC	0.135 E-score
GCGACTTA	0.0295 E-score
GTTAGTTA	0.258 E-score
CGTACAAA	0.194 E-score
CATATGTC	-0.0495 E-score
TAATATCA	0.338 E-score
AAGGTAGT	0.354 E-score
ATGCATTG	0.0725 E-score
CTAGTAGA	0.404 E-score
